In PubChem BioAssay (NCI):
Values joined by “and” are separate entries in the source; they are usually repeats but may differ in a detail not shown here. Equal values may be shown once. Compounds without any hit were thinned out: in the full panel of roughly 79,000, 15% have a hit. Cut-off read from the data, not from the text of the source: active = growth inhibition above about 70%; inactive = the rest. Where a SMILES comes first, the peptide text is derived from it. The star is where a group is joined. Fmoc = O=C(OCC1c2ccccc2-c2ccccc21)*; Boc = CC(C)(C)OC(=O)*; OtBu = CC(C)(C)O*

How the values were obtained:
[1] = NCI Yeast Anticancer Drug Screen. Data for the rad50 strain (AID 155);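 note: 0% = growth of vehicle-only cultures of the same strain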; conditions: S. cerevisiae rad50 strain growth inhibition; at 50.0 µM; hits give high values
Outline: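 Readout: growth inhibition relative to vehicle-treated cultures. Compound exposure was carried out in a genetically defined yeast strain deficient in DNA damage repair.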

[2] = NCI Yeast Anticancer Drug Screen. Data for the mec2-1 strain (AID 157); conditions: S. cerevisiae mec2-1 strain, at 50.0 µM, hits give high values
Outline: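 Each compound was tested on mec2-1 yeast, a strain altered in DNA damage repair or cell cycle control. Growth inhibition is reported relative to vehicle.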

[3] = NCI Yeast Anticancer Drug Screen. Data for the sgs1 mgt1 strain (AID 161);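 note: 0% = growth of cultures given vehicle only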; conditions: S. cerevisiae sgs1 mgt1 strain, at 50.0 µM, hits give high values
Outline: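 Test agents were incubated with a DNA-repair-mutant yeast strain. Growth was then read and compared against vehicle-treated controls.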

[4] = NCI Yeast Anticancer Drug Screen. Data for the cln2 rad14 strain (AID 165);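 note: 0% = growth equal to vehicle treated cultures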; conditions: S. cerevisiae cln2 rad14 strain, at 50.0 µM, hits give high values
Outline: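 Test compounds were added to cln2 rad14 yeast cultures; inhibition of growth was then determined by comparison with vehicle treatment.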

[5] = NCI Yeast Anticancer Drug Screen. Data for the bub3 strain (AID 167); conditions: S. cerevisiae bub3 mutant strain, at 50.0 µM, hits give high values
Outline: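 Readout: yeast growth inhibition, expressed relative to vehicle-only wells. The test organism is a mutant strain from a panel with lesions in DNA repair or checkpoint genes.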

[6] = NCI Yeast Anticancer Drug Screen. Data for the mlh1 rad18 strain (AID 175); conditions: S. cerevisiae mlh1 rad18 strain growth inhibition; at 50.0 µM; hits give high values
Outline: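 Inhibition values reflect reduced growth of mutant yeast versus vehicle-treated controls following compound exposure; the mutations affect DNA damage repair.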

Measured: growth inhibition

COCc1cc(C)c(C#N)c(=O)[nH]1
inactive: [1] -2.35% and 9.35% | [2] 1.5% and 5.35% | [3] -5% and -8.7% | [4] 17.9% and -3.65% | [5] 13.3% and -7.55% | [6] -3.9% and 0.85%

C=C1C[C@]23C[C@@]1(O)CC[C@H]2[C@@]12C=C[C@H](O)[C@@](C)(C(=O)O1)[C@H]2[C@@H]3C(=O)O
inactive: [1] -20.4% and -0.7% | [2] -39.5% and -16.6% | [3] -31.1% and -1.3% | [4] 0.4% and 0.9% | [5] -51.8% and -18.1% | [6] -52.4% and -3%

COC(=O)C(C)(C)O
inactive: [1] -1.2% and 20.4% | [2] 8.2% and -28.9% | [3] -4.15% and -12% | [4] -26.9% and -75.2% | [5] 1.95% and -19.1% | [6] 3.1% and 1.55%

C/C=C(\C)c1cc(=O)c2c(C)cc3c(c2o1)C(=O)c1c(O)c(C2CC(C)(N(C)C)C(O)C(C)O2)cc(C2CC(N(C)C)C(O)C(C)O2)c1C3=O (stereo unspecified)
inactive: [1] 1.95% and 21.3% | [2] -16% and 10.7% | [3] 14.6% and 17.4% | [4] 3.4% and 25.8% | [5] 8.2% and 9.4% | [6] -5.8% and 10.2%

CC1CC(C)(C)C2=NCCN21 (stereo unspecified)
inactive: [1] 2.25% and -8.15% | [2] -23.6% and -28.6% | [3] -4.8% and 8.8% | [4] -3.2% and 18.6% | [5] -7.3% and 14.2% | [6] -0.7% and -3.25%

COC(=O)C(Cc1ccccc1)NC(=O)C(CNC(=O)OCc1ccccc1)C(=O)OCc1ccccc1 (stereo unspecified)
inactive: [1] 16.2% and -13.2% | [2] -5.6% and -6.65% | [3] -1.9% and -8.85% | [4] 0.65% and -3.55% | [5] -3.5% and -20.5% | [6] -11.1% and -10.2%

C[N+](C)(C)CCO
inactive: [1] -16.1% and 2.25% | [2] -22.9% and -8.65% | [3] -5.85% and -6.65% | [4] 21.1% and 13.4% | [5] 16.5% and 16.8% | [6] 0.85% and -2.2%

O=C1c2ccccc2C(=O)c2c(O)ccc(O)c21
inactive: [1] 51.5% and 39.8% | [2] 37.2% and 11.2% | [3] 54.1% and 21.6% | [4] 24.4% and 33.8% | [5] 52% and 28.9% | [6] 50.5% and 13.8%

CC12CCC(C(=O)OC1=O)C2(C)C (stereo unspecified)
inactive: [1] 3.8% and -0.45% | [2] -8.2% and 4.05% | [3] -46.8% and -13.5% | [4] 28.1% and -51% | [5] -29.8% and 0.35% | [6] -55% and -0.75%

CC(C)=CCCC(C)C1CCC2(C)C3=C(CCC12C)C1(C)CCC(O)C(C)(C)C1CC3 (stereo unspecified)
inactive: [1] 32.6% and 9.75% | [2] 16.4% and 2.65% | [3] 27.6% and 20.9% | [4] 25.9% and -0.25% | [5] 7.8% and 15.2% | [6] 23.9% and 29.6%

O=C(NC(=O)c1cn(C2OC(CO)C(O)C2O)c(=O)[nH]c1=O)OCc1ccccc1 (stereo unspecified)
inactive: [1] -3.55% and -14.8% | [2] -4.8% and 23.7% | [3] -25.6% and -8.85% | [4] 11.1% and 20.3% | [5] -19.6% and -17.8% | [6] -19.6% and 0.55%

COc1ccc(Cc2c3cc(O)c(=O)cc-3ccn2C)cc1OC
inactive: [1] 2.75% and 47.7% | [2] 14.2% and 24.5% | [3] 23.4% and 22.3% | [4] 32.2% and 8.35% | [5] 29.2% and 5.5% | [6] 28.1% and 17.9%

O=C(O)c1cc2ccccc2c(=O)[nH]1
inactive: [1] -2.25% and 29.4% | [2] 4.55% and 10.8% | [3] -6.9% and 21.9% | [4] 0.8% and 12.2% | [5] 0.9% and 4.45% | [6] 2.4% and -6.55%

Cc1ccc2c(c1)P(=O)(O)c1cc(C)ccc1S2(=O)=O
inactive: [1] -0.75% and 4.5% | [2] 11.2% and -2.65% | [3] 6.75% and -4.1% | [4] -1.1% and -1.2% | [5] 0.45% and -9.3% | [6] -1.1% and -0.2%

NNS(=O)(=O)c1ccc(Cl)cc1
inactive: [1] -3.5% and 13.2% | [2] -19.1% and 2.45% | [3] -5.45% and 6.6% | [4] 13.4% and -4.4% | [5] 22.9% and 9.8% | [6] -8.3% and 7%

CC(=O)OC1CCC2(C)C(CCC3(C)C2CCC2C4=CC(C)(C)CCC4(C)CCC23C)C1(C)C (stereo unspecified)
inactive: [1] 14.1% and -0.45% | [2] 10% and -9.7% | [3] -10.7% and -1.75% | [4] 13.4% and -3.6% | [5] 10.6% and -4.15% | [6] 20.1% and 7.15%

O=C(O)CCC(=O)c1cccs1
inactive: [1] 12.8% and -5.4% | [2] 4.25% and 19.6% | [3] 2.2% and -4.45% | [4] -28.4% and -5.5% | [5] -5.1% and -25.4% | [6] -28.9% and -21.1%

CC(C)(C)OC(=O)CCC(NC(=O)OCC1c2ccccc2-c2ccccc21)C(=O)NC(Cc1c[nH]c2ccccc12)C(=O)NC(CCCCNC(=O)OC(C)(C)C)C(=O)N1CCCC1C(=O)NCC(N)=O (stereo unspecified) (Fmoc-E(OtBu)WK(Boc)PG-NH2; configuration not given here)
inactive: [1] -24.2% and -27.9% | [2] -23.1% and -22.1% | [3] -12.7% and -17% | [4] 5.7% and 12.8% | [5] -16.6% and -4.35% | [6] -17.8% and -22.2%

CC(=O)OC1COC(N2CCc3ccccc32)C(OC(C)=O)C1OC(C)=O (stereo unspecified)
inactive: [1] -16.2% and -19% | [2] -2.95% and -28% | [3] -33% and -34.4% | [4] -6.75% and -2.5% | [5] -27.7% and -17.9% | [6] -25.2% and -33.2%

CSCCC(NC(=O)CN)C(=O)O (stereo unspecified)
inactive: [1] 8.7% and -6.35% | [2] -14.6% and -11.8% | [3] 3% and -2.45% | [4] 14.4% and 0.15% | [5] -7.15% and -13.8% | [6] 5.35% and -7.05%

Nc1ccc(C(F)(F)F)cc1[N+](=O)[O-]
inactive: [1] -33.3% and 12.1% | [2] -19.9% and 5.6% | [3] -49.6% and 12.5% | [4] -43.6% and 10.2% | [5] -35.1% and 3.5% | [6] -22.5% and 9.15%

CN(C)CC1CCCC(CN2CCCCC2)C1=O (stereo unspecified)
inactive: [1] -13.3% and -7.95% | [2] -37.8% and 9.7% | [3] -33.5% and 8.2% | [4] 4.6% and -38.9% | [5] -11.6% and -9.5% | [6] -6.4% and 9.4%

CC(=O)OCC1OC(n2c(C)c(C)cc(C#N)c2=S)C(OC(C)=O)C(OC(C)=O)C1OC(C)=O (stereo unspecified)
inactive: [1] -18.1% and 18.2% | [2] -10.2% and -13.2% | [3] -4.8% and -4.05% | [4] -23.4% and 18.9% | [5] -2.2% and 18.7% | [6] 4.3% and 14.9%

CC(CCC(=O)O)C1CCC2C3C(O)CC4CC(O)CCC4(C)C3CC(O)C12C (stereo unspecified)
inactive: [1] 42.7% and 3.65% | [2] 46.2% and -12.6% | [3] 45.4% and -17.3% | [4] 47.6% and 0.9% | [5] 46.7% and -9.35% | [6] 35.9% and 14.2%

CC(O)C(O)C(O)C(O)CO (stereo unspecified)
inactive: [1] 17.1% and -19.8% | [2] -8.65% and -14.4% | [3] -15.2% and -4.65% | [4] 14.2% and -28.2% | [5] -18.9% and -5.9% | [6] 0.15% and -4.05%

O=c1[nH]c2[nH]c(=S)[nH]c(=S)c2[nH]1
inactive: [1] -19.7% and 13.8% | [2] 8.45% and -2.5% | [3] -17.5% and -4.85% | [4] 13.8% and -41.7% | [5] -24.7% and -10.8% | [6] -20.1% and -0.3%
